Inconclusive results are not listed. Active and inactive are the calls of the source. The calls were made as follows: active = hit-call score of the fitted dose curve at least 0.9, where 1 is the maximum; inconclusive = response in the unintended direction; inactive = score below 0.9.
Columns and labels:
[1] = ATG_M_06_XSP1: Attagene TRANS-FACTORIAL Multi-Species (XSP1) HepG2 Assay for M06 Transcription Factor (Internal Marker) (AID 2283790)
Method in brief: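 Transfected HepG2 multi-reporter system treated 24 h in the presence of 3 nM 6-alpha-fluorotestosterone. The M06 internal marker transcript was quantified by RT-PCR with capillary electrophoresis as a background control, and gain of signal was scored versus DMSO.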

[2] = ATG_M_61_XSP1: Attagene TRANS-FACTORIAL Multi-Species (XSP1) HepG2 Assay for M61 Transcription Factor (Internal Marker) (AID 2283797)
Method in brief: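 HepG2 cells transiently transfected with multiplexed GAL4-driven reporter units, dosed 24 h with 3 nM 6-alpha-fluorotestosterone present. Reporter mRNA quantified by RT-PCR, 6-FAM labelling, HpaI digestion and capillary electrophoresis; internal-marker background control, gain of signal versus DMSO.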

[3] = ATG_M_19_XSP1: Attagene TRANS-FACTORIAL Multi-Species (XSP1) HepG2 Assay for M19 Transcription Factor (Internal Marker) (AID 2283798)
Method in brief: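 HepG2 cells transiently transfected with multiplexed GAL4-UAS reporter units, dosed 24 h with 3 nM 6-alpha-fluorotestosterone present for partial AR stimulation. Reporter mRNA measured by RT-PCR with capillary electrophoresis; gain-of-signal fitted relative to DMSO.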

[4] = target: mouse Peroxisome Proliferator-activated Receptor gamma (PPARg), Pparg (gene 19016) (UniProt P37238); experiment: ATG_mPPARg_XSP1: Attagene TRANS-FACTORIAL Multi-Species (XSP1) HepG2 Assay for mouse Peroxisome Proliferator-activated Receptor gamma (PPARg) (AID 2283802)
Method in brief: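 HepG2 cells transiently transfected with GAL4-UAS reporter units driven by mouse PPARg–GAL4 chimera; 3 nM 6-alpha-fluorotestosterone present. After 24 h dosing, reporter mRNA quantified by RT-PCR, fluorescent labelling and capillary electrophoresis; gain of signal versus DMSO.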

[5] = target: Nuclear receptor subfamily 1 group I member 2 (Mus musculus) (UniProt O54915); experiment: ATG_mPXR_XSP1: Attagene TRANS-FACTORIAL Multi-Species (XSP1) HepG2 Assay for mouse Pregnane X Receptor (PXR) (AID 2283803)
Method in brief: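 Transiently transfected HepG2 cells expressing a receptor-Gal4 chimera drive a GAL4-UAS reporter; 3 nM 6-alpha-fluorotestosterone included. Reporter mRNA read 24 h post-dose by RT-PCR and capillary electrophoresis; gain of signal relative to DMSO.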

[6] = test system: turtle Thyroid Hormone Receptor, alpha (TRa), gene 101949057; experiment: ATG_trTRa_XSP1: Attagene TRANS-FACTORIAL Multi-Species (XSP1) HepG2 Assay for turtle Thyroid Hormone Receptor, alpha (TRa) (AID 2283806)
Method in brief: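 HepG2 cells transiently transfected with GAL4-UAS reporter units and chimeric receptor-Gal4 constructs, with 3 nM 6-alpha-fluorotestosterone present. Reporter mRNA was quantified 24 h after dosing by RT-PCR, 6-FAM labelling and capillary electrophoresis; gain of signal versus DMSO.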

[7] = target: zebrafish Thyroid Hormone Receptor beta (TRb), thrb (gene 30607) (UniProt Q9PVE4); experiment: ATG_zfTRb_XSP1: Attagene TRANS-FACTORIAL Multi-Species (XSP1) HepG2 Assay for zebrafish Thyroid Hormone Receptor beta (TRb) (AID 2283809)
Method in brief: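 HepG2 cells transiently transfected with multiplexed GAL4-UAS reporter units expressing chimeric zebrafish TRb–Gal4. Dosed 24 h with 3 nM 6-alpha-fluorotestosterone present; reporter mRNA measured by RT-PCR, HpaI digestion and capillary electrophoresis; gain of signal versus DMSO.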

[8] = ATG_M_06_XSP2: Attagene TRANS-FACTORIAL Multi-Species (XSP2) HepG2 Assay for M06 Transcription Factor (Internal Marker) (AID 2283811);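 also: hits are increases in signal above the DMSO baseline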
Method in brief: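 HepG2 cells transiently transfected with GAL4-UAS multiple reporter units, medium containing 3 nM 6-alpha-fluorotestosterone and 1.5 nM norgestrel; reporter mRNA measured 24 hours post-dosing by RT-PCR and capillary electrophoresis. Internal background marker, gain of signal vs DMSO.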

[9] = test system: turtle Estrogen Receptor (ERa), gene 101933533; experiment: ATG_trERa_XSP2: Attagene TRANS-FACTORIAL Multi-Species (XSP2) HepG2 Assay for turtle Estrogen Receptor (ERa) (AID 2283812);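 also: human HepG2 liver cells transiently expressing turtle ERa-Gal4 chimeric receptor; actives raise reporter signal above DMSO so AC50 reflects agonist activity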
Method in brief: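 HepG2 cells transiently transfected with GAL4-UAS reporter units expressing turtle ERa-Gal4 chimera. Reporter mRNA measured after 24 h dosing by RT-PCR, fluorescent labelling and capillary electrophoresis; gain of signal fitted versus DMSO.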

[10] = target: Estrogen receptor beta (Homo sapiens) (UniProt Q92731); experiment: ATG_hERb_XSP2: Attagene TRANS-FACTORIAL Multi-Species (XSP2) HepG2 Assay for human Estrogen Receptor (ERb) (AID 2283813);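 also: actives raise reporter mRNA above DMSO so AC50 reflects agonist induction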
Method in brief: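 HepG2 cells transiently transfected with GAL4-UAS reporter units and chimeric human ERb-Gal4, 24 h exposure. Reporter mRNA quantified by RT-PCR with FAM labelling, HpaI digestion and capillary electrophoresis; gain of signal versus DMSO.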

[11] = test system: turtle Androgen Receptor (AR), gene 101947425; experiment: ATG_trAR_XSP2: Attagene TRANS-FACTORIAL Multi-Species (XSP2) HepG2 Assay for turtle Androgen Receptor (AR) (AID 2283815);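 as to AC50: potency for gain of reporter signal meaning activation above DMSO baseline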
Method in brief: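 HepG2 cells transiently transfected with GAL4-UAS reporter units for chimeric NR-Gal4 receptors; 24 h dosing in presence of 3 nM 6-alpha-fluorotestosterone and 1.5 nM norgestrel. Reporter mRNA by RT-PCR and capillary electrophoresis, gain of signal versus DMSO.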

[12] = target: chicken Estrogen Receptor (ERa), ESR1 (gene 396099) (UniProt P06212); experiment: ATG_chERa_XSP2: Attagene TRANS-FACTORIAL Multi-Species (XSP2) HepG2 Assay for chicken Estrogen Receptor (ERa) (AID 2283817);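 also: actives raise reporter signal above DMSO so AC50 reflects ER activation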
Method in brief: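 Transiently transfected HepG2 cells expressing chimeric chicken ERa-GAL4 reporter units, dosed 24 h with 3 nM 6-alpha-fluorotestosterone and 1.5 nM norgestrel present. Reporter mRNA measured by RT-PCR and capillary electrophoresis; gain-of-signal fitted relative to DMSO.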

[13] = target: frog Thyroid hormone Receptor alpha (TRa), thra-a (gene 397942) (UniProt P15204); experiment: ATG_frTRa_XSP1: Attagene TRANS-FACTORIAL Multi-Species (XSP1) HepG2 Assay for frog Thyroid hormone Receptor alpha (TRa) (AID 2283804)
Method in brief: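 HepG2 cells transiently transfected with frog TRa-GAL4 chimeric reporter units, dosed 24 hr with 3 nM 6-alpha-fluorotestosterone present; reporter mRNA quantified by RT-PCR, fluorescent labelling and capillary electrophoresis, gain of signal versus DMSO.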

[14] = target: human Thyroid hormone Receptor alpha (TRa), THRA (gene 7067) (UniProt P10827); experiment: ATG_hTRa_XSP1: Attagene TRANS-FACTORIAL Multi-Species (XSP1) HepG2 Assay for human Thyroid hormone Receptor alpha (TRa) (AID 2283805)
Method in brief: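 HepG2 cells transiently transfected with GAL4-UAS reporter units expressing chimeric NR-Gal4 proteins, dosed 24 hours with 3 nM 6-alpha-fluorotestosterone present. Reporter mRNA measured by RT-PCR and capillary electrophoresis; gain of signal fitted versus DMSO.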

[15] = target: zebrafish Thyroid Hormone Receptor alpha (TRa), thraa (gene 30670) (UniProt Q98867); experiment: ATG_zfTRa_XSP1: Attagene TRANS-FACTORIAL Multi-Species (XSP1) HepG2 Assay for zebrafish Thyroid Hormone Receptor alpha (TRa) (AID 2283807)
Method in brief: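 HepG2 cells transiently transfected with GAL4-UAS reporter units including a zebrafish TRa–Gal4 chimera, dosed 24 h with 3 nM 6-alpha-fluorotestosterone present. Reporter mRNA quantified by RT-PCR and capillary electrophoresis; gain versus DMSO.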

[16] = ATG_XTT_Cytotoxicity_XSP1: Cytotoxicity Assessment in the Attagene TRANS-FACTORIAL Multi-Species (XSP1) HepG2 Assay (AID 2283810)
Method in brief: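 XTT viability readout taken at 24 hours post-dosing in HepG2 liver cells co-treated with 3 nM 6-alpha-fluorotestosterone. Signal loss relative to DMSO controls reflects cytotoxicity.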

[17] = target: GAL4 Transcription Factor (Internal Marker), GAL4 (gene 855828) (UniProt P04386); experiment: ATG_GAL4_XSP2: Attagene TRANS-FACTORIAL Multi-Species (XSP2) HepG2 Assay for GAL4 Transcription Factor (Internal Marker) (AID 2283814);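 also: GAL4 reporter mRNA background control in MRTU transfected cells not a receptor target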
Method in brief: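 HepG2 cells transiently transfected with GAL4-UAS reporter units, stimulated with 3 nM 6-alpha-fluorotestosterone plus 1.5 nM norgestrel, dosed 24 h. Reporter mRNA by RT-PCR/capillary electrophoresis; gain-of-signal fit versus DMSO, background control.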

[18] = target: zebrafish Estrogen Receptor (ER1), esr1 (gene 259252) (UniProt P57717); experiment: ATG_zfER1_XSP2: Attagene TRANS-FACTORIAL Multi-Species (XSP2) HepG2 Assay for zebrafish Estrogen Receptor (ER1) (AID 2283816)
Method in brief: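 HepG2 cells transiently transfected with a GAL4-UAS reporter and a chimeric zebrafish ER1-Gal4 construct, dosed 24 h. Reporter mRNA quantified by RT-PCR, labelling, HpaI digestion and capillary electrophoresis, relative to DMSO.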

[19] = target: human Thyroid hormone Receptor beta (TRb), THRB (gene 7068) (UniProt P10828); experiment: ATG_hTRb_XSP1: Attagene TRANS-FACTORIAL Multi-Species (XSP1) HepG2 Assay for human Thyroid hormone Receptor beta (TRb) (AID 2283808)
Method in brief: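 HepG2 cells transiently transfected with reporter units driving GAL4-UAS reporters for chimeric NR-Gal4 proteins; 24 h chemical exposure with 3 nM 6-alpha-fluorotestosterone present. Reporter mRNA quantified by RT-PCR and capillary electrophoresis, gain of signal versus DMSO.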

[20] = ATG_M_32_XSP1: Attagene TRANS-FACTORIAL Multi-Species (XSP1) HepG2 Assay for M32 Transcription Factor (Internal Marker) (AID 2283799)
Method in brief: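 HepG2 cells transiently transfected with multi-species TRANS reporter units, dosed 24 h with 3 nM 6-alpha-fluorotestosterone present. Internal-marker reporter mRNA quantified by RT-PCR and capillary electrophoresis; positive-direction fit versus DMSO.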

Chain of human Thyroid hormone Receptor alpha (TRa), THRA (gene 7067) (P10827 whole entry, looked up, the tested form may be a part): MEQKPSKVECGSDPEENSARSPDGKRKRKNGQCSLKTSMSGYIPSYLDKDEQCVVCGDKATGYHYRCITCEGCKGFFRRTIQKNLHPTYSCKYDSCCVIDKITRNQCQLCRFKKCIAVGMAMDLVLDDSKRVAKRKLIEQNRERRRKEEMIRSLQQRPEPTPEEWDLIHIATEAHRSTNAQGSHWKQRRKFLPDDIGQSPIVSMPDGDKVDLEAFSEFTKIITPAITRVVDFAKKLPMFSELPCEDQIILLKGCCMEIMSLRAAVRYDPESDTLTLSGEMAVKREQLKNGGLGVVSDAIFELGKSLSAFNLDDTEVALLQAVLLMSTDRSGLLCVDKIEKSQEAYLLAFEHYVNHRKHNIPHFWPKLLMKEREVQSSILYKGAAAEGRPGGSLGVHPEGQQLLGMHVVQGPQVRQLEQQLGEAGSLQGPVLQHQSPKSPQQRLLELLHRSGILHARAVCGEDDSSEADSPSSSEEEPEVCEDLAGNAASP
Chain of zebrafish Thyroid Hormone Receptor alpha (TRa), thraa (gene 30670) (Q98867 whole entry, looked up, the tested form may be a part): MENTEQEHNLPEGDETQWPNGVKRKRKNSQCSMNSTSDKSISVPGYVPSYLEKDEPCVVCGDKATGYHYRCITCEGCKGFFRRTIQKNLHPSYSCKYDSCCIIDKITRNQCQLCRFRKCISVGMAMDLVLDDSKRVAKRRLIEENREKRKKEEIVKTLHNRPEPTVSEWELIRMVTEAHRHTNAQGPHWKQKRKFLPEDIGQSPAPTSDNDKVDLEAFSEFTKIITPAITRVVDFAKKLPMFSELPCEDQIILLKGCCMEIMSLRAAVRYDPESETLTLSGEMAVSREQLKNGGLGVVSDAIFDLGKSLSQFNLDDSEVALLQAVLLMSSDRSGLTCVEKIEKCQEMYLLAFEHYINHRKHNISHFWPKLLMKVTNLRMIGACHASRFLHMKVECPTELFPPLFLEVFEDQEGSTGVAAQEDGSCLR
Chain of Estrogen receptor beta (Homo sapiens) (Q92731 whole entry, looked up, the tested form may be a part): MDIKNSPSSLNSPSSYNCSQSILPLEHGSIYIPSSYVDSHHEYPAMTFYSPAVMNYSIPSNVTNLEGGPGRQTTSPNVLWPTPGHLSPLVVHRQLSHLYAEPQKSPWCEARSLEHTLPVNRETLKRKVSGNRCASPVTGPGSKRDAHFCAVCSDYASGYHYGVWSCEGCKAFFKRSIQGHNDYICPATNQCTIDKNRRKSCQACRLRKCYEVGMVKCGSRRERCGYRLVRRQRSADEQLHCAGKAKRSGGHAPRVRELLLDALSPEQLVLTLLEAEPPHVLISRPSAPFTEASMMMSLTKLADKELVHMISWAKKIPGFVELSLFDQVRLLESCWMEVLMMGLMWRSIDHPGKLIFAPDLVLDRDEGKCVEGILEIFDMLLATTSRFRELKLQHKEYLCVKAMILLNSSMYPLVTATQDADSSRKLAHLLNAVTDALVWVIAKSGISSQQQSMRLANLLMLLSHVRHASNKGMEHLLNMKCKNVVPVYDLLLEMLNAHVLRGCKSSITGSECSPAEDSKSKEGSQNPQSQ
Chain of chicken Estrogen Receptor (ERa), ESR1 (gene 396099) (P06212 whole entry, looked up, the tested form may be a part): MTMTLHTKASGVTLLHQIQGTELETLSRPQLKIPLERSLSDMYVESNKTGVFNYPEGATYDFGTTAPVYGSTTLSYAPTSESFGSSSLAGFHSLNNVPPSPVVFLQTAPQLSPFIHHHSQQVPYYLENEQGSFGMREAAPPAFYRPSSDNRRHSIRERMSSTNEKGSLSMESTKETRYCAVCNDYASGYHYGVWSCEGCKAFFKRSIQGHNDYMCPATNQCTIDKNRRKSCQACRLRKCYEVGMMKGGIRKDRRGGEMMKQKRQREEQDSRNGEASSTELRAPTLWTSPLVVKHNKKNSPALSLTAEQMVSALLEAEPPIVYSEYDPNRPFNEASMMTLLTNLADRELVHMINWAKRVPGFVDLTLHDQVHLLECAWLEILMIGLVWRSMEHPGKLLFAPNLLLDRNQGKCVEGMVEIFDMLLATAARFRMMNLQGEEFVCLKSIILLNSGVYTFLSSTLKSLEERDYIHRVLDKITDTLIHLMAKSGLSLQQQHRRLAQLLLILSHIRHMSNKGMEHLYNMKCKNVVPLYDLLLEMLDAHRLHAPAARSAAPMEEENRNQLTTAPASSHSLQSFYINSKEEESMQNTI
Chain of GAL4 Transcription Factor (Internal Marker), GAL4 (gene 855828) (P04386 whole entry, looked up, the tested form may be a part): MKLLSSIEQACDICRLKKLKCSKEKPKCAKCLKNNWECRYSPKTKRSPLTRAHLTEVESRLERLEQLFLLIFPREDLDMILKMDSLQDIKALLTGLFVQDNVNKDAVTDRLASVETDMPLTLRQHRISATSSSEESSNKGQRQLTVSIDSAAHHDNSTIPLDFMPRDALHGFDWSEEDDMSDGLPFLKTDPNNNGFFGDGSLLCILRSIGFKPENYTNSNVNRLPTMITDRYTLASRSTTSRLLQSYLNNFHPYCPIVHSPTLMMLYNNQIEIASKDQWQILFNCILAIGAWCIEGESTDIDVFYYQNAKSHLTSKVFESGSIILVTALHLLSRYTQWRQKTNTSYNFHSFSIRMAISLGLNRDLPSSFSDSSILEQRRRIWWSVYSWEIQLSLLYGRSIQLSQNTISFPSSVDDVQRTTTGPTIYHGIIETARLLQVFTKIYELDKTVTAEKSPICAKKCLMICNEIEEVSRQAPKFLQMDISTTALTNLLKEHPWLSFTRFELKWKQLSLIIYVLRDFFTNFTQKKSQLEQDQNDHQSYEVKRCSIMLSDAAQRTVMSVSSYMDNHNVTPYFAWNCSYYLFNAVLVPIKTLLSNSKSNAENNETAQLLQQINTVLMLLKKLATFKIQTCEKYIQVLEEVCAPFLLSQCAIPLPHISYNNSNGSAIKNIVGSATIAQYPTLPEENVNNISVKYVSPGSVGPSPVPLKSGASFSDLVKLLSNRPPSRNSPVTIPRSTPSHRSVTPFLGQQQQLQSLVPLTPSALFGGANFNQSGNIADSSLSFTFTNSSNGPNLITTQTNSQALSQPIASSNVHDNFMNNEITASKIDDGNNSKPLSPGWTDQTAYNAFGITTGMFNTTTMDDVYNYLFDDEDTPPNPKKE
Chain of zebrafish Estrogen Receptor (ER1), esr1 (gene 259252) (P57717 whole entry, looked up, the tested form may be a part): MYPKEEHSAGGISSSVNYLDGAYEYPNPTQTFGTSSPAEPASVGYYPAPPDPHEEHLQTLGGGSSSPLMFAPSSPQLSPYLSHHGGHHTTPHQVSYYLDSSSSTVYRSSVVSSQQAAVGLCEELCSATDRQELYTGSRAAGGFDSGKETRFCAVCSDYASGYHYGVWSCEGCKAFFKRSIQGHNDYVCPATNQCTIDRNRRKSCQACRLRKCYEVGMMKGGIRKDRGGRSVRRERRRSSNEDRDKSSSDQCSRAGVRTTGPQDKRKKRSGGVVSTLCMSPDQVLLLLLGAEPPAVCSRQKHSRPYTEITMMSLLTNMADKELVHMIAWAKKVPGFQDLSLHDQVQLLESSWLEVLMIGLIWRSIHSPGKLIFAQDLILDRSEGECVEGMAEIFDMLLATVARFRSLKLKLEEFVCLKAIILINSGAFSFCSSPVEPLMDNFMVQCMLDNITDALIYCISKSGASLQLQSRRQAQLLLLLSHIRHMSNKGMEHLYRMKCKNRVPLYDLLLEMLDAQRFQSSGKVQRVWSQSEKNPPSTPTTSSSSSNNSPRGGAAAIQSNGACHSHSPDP
Chain of Nuclear receptor subfamily 1 group I member 2 (Mus musculus) (O54915 whole entry, looked up, the tested form may be a part): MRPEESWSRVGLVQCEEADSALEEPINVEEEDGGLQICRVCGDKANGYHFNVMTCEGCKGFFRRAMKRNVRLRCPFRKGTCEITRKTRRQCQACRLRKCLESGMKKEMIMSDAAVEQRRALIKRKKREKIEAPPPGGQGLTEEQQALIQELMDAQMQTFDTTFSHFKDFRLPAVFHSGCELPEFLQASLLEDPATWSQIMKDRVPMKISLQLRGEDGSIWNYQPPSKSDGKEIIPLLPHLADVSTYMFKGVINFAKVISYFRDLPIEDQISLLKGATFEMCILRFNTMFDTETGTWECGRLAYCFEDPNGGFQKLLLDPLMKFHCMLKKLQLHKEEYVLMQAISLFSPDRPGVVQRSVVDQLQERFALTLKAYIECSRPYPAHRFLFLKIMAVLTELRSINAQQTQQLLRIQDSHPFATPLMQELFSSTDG
Chain of human Thyroid hormone Receptor beta (TRb), THRB (gene 7068) (P10828 whole entry, looked up, the tested form may be a part): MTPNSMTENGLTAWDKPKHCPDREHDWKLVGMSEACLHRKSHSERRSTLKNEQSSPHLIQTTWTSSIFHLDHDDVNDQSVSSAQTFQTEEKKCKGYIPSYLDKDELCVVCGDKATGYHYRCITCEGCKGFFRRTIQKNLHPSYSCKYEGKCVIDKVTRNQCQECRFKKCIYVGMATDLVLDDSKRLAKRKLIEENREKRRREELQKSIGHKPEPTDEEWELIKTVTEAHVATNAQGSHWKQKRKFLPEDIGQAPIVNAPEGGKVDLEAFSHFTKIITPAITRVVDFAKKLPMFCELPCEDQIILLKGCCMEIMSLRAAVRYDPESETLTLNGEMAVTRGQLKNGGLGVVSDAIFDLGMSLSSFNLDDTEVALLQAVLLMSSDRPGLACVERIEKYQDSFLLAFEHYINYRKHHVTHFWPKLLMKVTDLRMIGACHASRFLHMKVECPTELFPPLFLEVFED
Chain of mouse Peroxisome Proliferator-activated Receptor gamma (PPARg), Pparg (gene 19016) (P37238 whole entry, looked up, the tested form may be a part): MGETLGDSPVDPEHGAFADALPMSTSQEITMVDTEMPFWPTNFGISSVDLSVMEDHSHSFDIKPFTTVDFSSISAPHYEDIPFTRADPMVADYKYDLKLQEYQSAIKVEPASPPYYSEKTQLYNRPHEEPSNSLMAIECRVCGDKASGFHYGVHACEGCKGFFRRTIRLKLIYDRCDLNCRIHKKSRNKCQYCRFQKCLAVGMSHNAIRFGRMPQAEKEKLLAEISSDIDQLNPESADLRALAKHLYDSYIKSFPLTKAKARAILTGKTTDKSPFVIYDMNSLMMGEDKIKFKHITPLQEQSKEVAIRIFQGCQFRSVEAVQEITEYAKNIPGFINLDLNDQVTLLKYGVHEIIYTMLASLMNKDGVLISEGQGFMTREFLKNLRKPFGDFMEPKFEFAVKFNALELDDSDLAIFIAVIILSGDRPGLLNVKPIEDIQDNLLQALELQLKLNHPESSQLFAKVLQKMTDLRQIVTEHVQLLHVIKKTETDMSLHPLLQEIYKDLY

SMILES: COP(=S)(OC)Oc1nc(Cl)c(Cl)cc1Cl
- outcome [1]: inactive
- outcome [2]: inactive
- outcome [3]: inactive
- AC50 [4]: 3.73 µM (active)
- AC50 [5]: 9.79 µM (active)
- outcome [6]: inactive
- outcome [7]: inactive
- outcome [8]: inactive
- AC50 [9]: 55.8 µM (active)
- outcome [10]: inactive
- AC50 [11]: 17.5 µM (active)
- AC50 [12]: 35.3 µM (active)

SMILES: CON(C)C(=O)Nc1ccc(Cl)c(Cl)c1
- outcome [1]: inactive
- outcome [2]: inactive
- AC50 [4]: 100 µM (active)
- AC50 [5]: 13.6 µM (active)
- outcome [13]: inactive
- outcome [14]: inactive
- outcome [6]: inactive
- outcome [15]: inactive
- outcome [7]: inactive
- outcome [16]: inactive
- outcome [17]: inactive
- outcome [18]: inactive
- outcome [12]: inactive

SMILES: CCCCNC(=O)OCC#CI
- outcome [1]: inactive
- outcome [2]: inactive
- AC50 [4]: 11.1 µM (active)
- outcome [5]: inactive
- outcome [13]: inactive
- outcome [14]: inactive
- outcome [6]: inactive
- outcome [19]: inactive
- AC50 [16]: 23.2 µM (active)
- outcome [8]: inactive
- outcome [10]: inactive
- outcome [18]: inactive

SMILES: CCCN(CCC)c1c([N+](=O)[O-])cc(S(N)(=O)=O)cc1[N+](=O)[O-]
- outcome [1]: inactive
- outcome [2]: inactive
- AC50 [20]: 54.4 µM (active)
- AC50 [4]: 24.4 µM (active)
- AC50 [13]: 8.93 µM (active)
- AC50 [14]: 8.28 µM (active)
- AC50 [6]: 8.29 µM (active)
- outcome [15]: inactive
- AC50 [19]: 9.26 µM (active)
- AC50 [7]: 9.16 µM (active)
- AC50 [16]: 161 µM (active)
- outcome [8]: inactive
- outcome [9]: inactive
- outcome [10]: inactive
- outcome [18]: inactive
- outcome [12]: inactive

SMILES: CCCCOC(=O)c1ccccc1C(=O)OCCCC
- outcome [3]: inactive
- outcome [20]: inactive
- AC50 [4]: 27.9 µM (active)
- AC50 [5]: 9.15 µM (active)
- outcome [6]: inactive
- outcome [15]: inactive
- outcome [19]: inactive
- outcome [7]: inactive
- outcome [16]: inactive
- AC50 [9]: 42.3 µM (active)
- outcome [10]: inactive
- outcome [17]: inactive
- outcome [18]: inactive
- AC50 [12]: 23 µM (active)

SMILES: C#CCOS(=O)OC1CCCCC1Oc1ccc(C(C)(C)C)cc1 (configuration not stated)
- outcome [1]: inactive
- outcome [2]: inactive
- AC50 [4]: 7.65 µM (active)
- AC50 [5]: 1.54 µM (active)
- outcome [14]: inactive
- outcome [6]: inactive
- outcome [19]: inactive
- outcome [7]: inactive
- outcome [8]: inactive
- outcome [9]: inactive
- outcome [17]: inactive
- outcome [11]: inactive
- outcome [18]: inactive
- outcome [12]: inactive

SMILES: OC(c1ccc(Cl)cc1)(c1cncnc1)c1ccccc1Cl (configuration not stated)
- outcome [4]: inactive
- AC50 [5]: 1.17 µM (active)
- outcome [15]: inactive
- outcome [16]: inactive
- outcome [8]: inactive
- AC50 [9]: 1.49 µM (active)
- AC50 [10]: 25.4 µM (active)
- outcome [17]: inactive
- AC50 [18]: 25.9 µM (active)
- AC50 [12]: 1.8 µM (active)

SMILES: CC(C)(C)c1ccc(CSc2cnn(C(C)(C)C)c(=O)c2Cl)cc1
- outcome [1]: inactive
- outcome [2]: inactive
- AC50 [4]: 0.585 µM (active)
- AC50 [5]: 0.634 µM (active)
- AC50 [13]: 0.148 µM (active)
- outcome [6]: inactive
- outcome [15]: inactive
- outcome [7]: inactive
- outcome [16]: inactive
- outcome [8]: inactive
- outcome [9]: inactive
- outcome [10]: inactive
- outcome [17]: inactive
- outcome [11]: inactive
- outcome [18]: inactive
- outcome [12]: inactive
